Test results taken from PubChem BioAssay (Tox21).
Several values for one entry are separate records, joined by “and”; a condition that tells them apart may be missing. Equal values may be shown once. Inconclusive results are not listed. More than one record can exist for a structure, and the calls need not agree. Activity calls are given as the source filed them. Unless noted, calls follow the shape of the dose curve; as a rule, active = well fitted curve in the direction sought with a large enough effect in the repeat runs; inconclusive = weak or mixed curves; inactive = no such curve, though single readings can be large; an effect the other way counts as inactive or inconclusive.

What was measured:
[1] = qHTS assay to identify small molecule agonists of the hypoxia (HIF-1) signaling pathway - cell viability counter screen (AID 1224844; calls by dose curve; also: nearly all actives have a fitted effect of over 50% in size)
Summary of the method: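 Cells (HRE-bla ME-180, 2,000 per well) sat 5 hrs at 37C, got compound for 17 hrs, were read for CCF4-AM FRET, and were finally lysed with CellTiter-Glo for a 30 min room-temperature luminescence read.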

[2] = qHTS assay to identify small molecule agonists of H2AX (AID 1224845; active = well fitted activation curve with a large enough effect in the signal ratio in the repeat runs, not every such curve was filed as active; the % refers to the signal ratio; also: potency is read from the fitted curve at half-maximal effect)
Summary of the method: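 Phospho-H2AX Ser139 measured by HTRF (ex 320 nm; em 665 and 620 nm) after 24 hr antibody incubation. Compounds, 15 concentrations, 0.76% DMSO, were applied to CHO-K1 cells for 3hr at 37C before lysis.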

[3] = qHTS assay to identify small molecule agonists of the hypoxia (HIF-1) signaling pathway (AID 1224846; active = well fitted activation curve with a large enough effect in the signal ratio in the repeat runs, not every such curve was filed as active; the % refers to the signal ratio)
Summary of the method: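 A low-serum medium (0.5% dialyzed FBS) holding 2,000 HRE-bla ME-180 cells per well is preincubated for 5 hrs, dosed with compounds by pintool, and kept a further 17 hrs at 37C, 5% CO2 before CCF4-AM FRET detection of beta-lactamase.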

[4] = qHTS assay to identify small molecule agonists of H2AX - cell viability counter screen (AID 1224847; calls by dose curve; also: nearly all actives have a fitted effect of over 30% in size; also: potency is read from the fitted curve at half-maximal effect)
Summary of the method: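 Wild-type CHO-K1 cells (10% FBS medium) were plated overnight at 37C, exposed to compounds at 15 concentrations for 3 hr at 37C (0.76% DMSO final), and viability was read as CellTiter-Glo luminescence after 30 min at room temperature.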

[5] = qHTS RealTime-Glo MT Cell Viability Assay in HepG2 cells - 24 hour (AID 1224867); also: nearly all actives have a fitted effect of over 50% in size; also: potency is read from the fitted curve at half-maximal effect
Summary of the method: (§1)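 Viability was tracked continuously by NanoLuc luminescence from prosubstrate reduced by living HepG2 cells, at successive time points over 40 h of compound exposure. Cells with reagent were preincubated 5 h at 37 °C before compound addition.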

[6] = A CellTox Green Cytotoxicity Assay to monitor cytotoxicity in HEK293 cells - 0 hour (AID 1224869); also: nearly all actives have a fitted effect of over 50% in size; also: potency is read from the fitted curve at half-maximal effect
Summary of the method: (§2)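 Fluorescence intensity, read at 0, 8, 16, 24, 32 and 40 h of compound treatment, reflected dye binding to DNA of dead HEK293 cells; compounds (23 nL, DMSO) were added 5 h after plating cells with reagent.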

[7] = qHTS RealTime-Glo MT Cell Viability Assay in HepG2 cells - 40 hour (AID 1224870); also: nearly all actives have a fitted effect of over 50% in size; also: potency is read from the fitted curve at half-maximal effect
Summary of the method: (§3)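 Real-time viability: cells seeded at 600 per well together with NanoLuc and cell-permeant prosubstrate, compounds added after 5 h incubation. Luminescence tracked at 0, 8, 16, 24, 32 and 40 h of exposure.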

[8] = A CellTox Green Cytotoxicity Assay to monitor cytotoxicity in HEK293 cells - 40 hour (AID 1224871); also: nearly all actives have a fitted effect of over 45% in size; also: potency is read from the fitted curve at half-maximal effect
Summary of the method: as §2

[9] = qHTS RealTime-Glo MT Cell Viability Assay in HEK293 cells - 16 hour (AID 1224872); also: nearly all actives have a fitted effect of over 50% in size; also: potency is read from the fitted curve at half-maximal effect
Summary of the method: (§4)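 Viability tracked continuously by luminescence as live cells reduce a prosubstrate for NanoLuc; HEK293 cells preincubated 5 h, compound-treated at 37 C, and read at 0, 8, 16, 24, 32 and 40 h.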

[10] = qHTS RealTime-Glo MT Cell Viability Assay in HepG2 cells - 8 hour (AID 1224873); also: nearly all actives have a fitted effect of over 55% in size; also: potency is read from the fitted curve at half-maximal effect
Summary of the method: as §3

[11] = qHTS RealTime-Glo MT Cell Viability Assay in HEK293 cells - 40 hour (AID 1224874); conditions: RealTime-Glo luminescence; max response: stronger effect = lower value; also: nearly all actives have a fitted effect of over 50% in size; also: potency is read from the fitted curve at half-maximal effect
Summary of the method: (§5)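 Viable HEK293 cells reduce a cell-permeant prosubstrate; the product diffuses out and is consumed by NanoLuc in the medium to give light. Compounds went in after a 5 h incubation and plates were read over the treatment course.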

[12] = A CellTox Green Cytotoxicity Assay to monitor cytotoxicity in HEK293 cells - 24 hour (AID 1224875); also: nearly all actives have a fitted effect of over 45% in size; also: potency is read from the fitted curve at half-maximal effect
Summary of the method: as §2

[13] = A CellTox Green Cytotoxicity Assay to monitor cytotoxicity in HepG2 cells - 16 hour (AID 1224876); also: nearly all actives have a fitted effect of over 45% in size; also: potency is read from the fitted curve at half-maximal effect
Summary of the method: (§6)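 Using 1536-well format, dye-containing HepG2 suspension was seeded, allowed 5 h at 37 C/5% CO2, dosed by pintool with compounds, positive and negative controls, and imaged for fluorescence across 40 h.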

[14] = qHTS RealTime-Glo MT Cell Viability Assay in HepG2 cells - 32 hour (AID 1224877); also: nearly all actives have a fitted effect of over 55% in size; also: potency is read from the fitted curve at half-maximal effect
Summary of the method: as §1

[15] = A CellTox Green Cytotoxicity Assay to monitor cytotoxicity in HepG2 cells - 40 hour (AID 1224879); also: nearly all actives have a fitted effect of over 40% in size; also: potency is read from the fitted curve at half-maximal effect
Summary of the method: as §6

[16] = qHTS assay to identify small molecule antagonists of the estrogen related receptor (ERR) signaling pathway from Tox21 library (AID 1224848); also: nearly all actives have a fitted effect of over 50% in size; also: potency is read from the fitted curve at half-maximal effect
Summary of the method: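 Antagonist-mode screen of the Tox21 10K library in an NTP-provided ERR reporter cell line; 18 h compound exposure at 37 C, luminescence measured with ONE-Glo.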

[17] = qHTS assay to identify small molecule agonists of the estrogen related receptor (ERR) signaling pathway from Tox21 library (AID 1224849; calls by dose curve; also: nearly all actives have a fitted effect of over 15% in size); conditions: ERR reporter cell line, ONE-Glo luciferase, 18 h
Summary of the method: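 Screening used an NTP-provided ERR luciferase cell line. Compounds in DMSO were added 6 h after seeding and left 18 h at 37 C before a 30 min ONE-Glo step and luminescence reading.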

[18] = qHTS RealTime-Glo MT Cell Viability Assay in HEK293 cells - 32 hour (AID 1224868); also: nearly all actives have a fitted effect of over 50% in size; also: potency is read from the fitted curve at half-maximal effect
Summary of the method: as §4

[19] = A CellTox Green Cytotoxicity Assay to monitor cytotoxicity in HepG2 cells - 24 hour (AID 1224878); also: nearly all actives have a fitted effect of over 45% in size
Summary of the method: as §6

[20] = qHTS RealTime-Glo MT Cell Viability Assay in HEK293 cells - 0 hour (AID 1224880); also: nearly all actives have a fitted effect of over 45% in size; also: potency is read from the fitted curve at half-maximal effect
Summary of the method: as §5
% is scaled to controls: 0 for no effect and ±100 for the full control effect.

Nc1ccc2c(c1)C(=O)c1ccccc1C2=O
98.9 µM (active) and inactive: Potency [4]
inactive: Potency [1] | Potency [2] | outcome [3] | Potency [5] | Potency [6] | Potency [7] | Potency [9] | Potency [10] | max response [11] -23.1% and -12.6% | Potency [12] | Potency [13] | Potency [14] | Potency [15]
30.3 µM (active) and inactive: Potency [8]

[O-]/[N+](=N\O)c1ccccc1
inactive: Potency [1] | Potency [2] | Potency [4] | Potency [16] | activity change, positive = activation ([17]; at 92.4 µM (top of the series)) 4.43% and 12.7% | Potency [5] | Potency [18] | Potency [6] | Potency [7] | Potency [8] | Potency [9] | Potency [10] | max response [11] 2.42% and -11.8% | Potency [12] | Potency [13] | Potency [14] | Potency [19] | Potency [15]

COC(=O)C(C)Oc1ccc(Oc2ncc(C(F)(F)F)cc2Cl)cc1 (centres undefined)
inactive: Potency [1] | Potency [2] | Potency [4] | activity change, positive = activation ([17]; at 92.4 µM (top of the series)) -47.3% and -26.9% | Potency [5] | Potency [6] | Potency [7] | Potency [8] | Potency [10] | max response [11] -25% | Potency [12] | Potency [13] | Potency [14] | Potency [19] | Potency [15] | Potency [20]
active: Potency [16] 39.1 µM

CC1(C)NC(=O)N(c2ccc([N+](=O)[O-])c(C(F)(F)F)c2)C1=O
28.4 µM (active) and inactive: Potency [4]
inactive: Potency [1] | Potency [2] | activity change, positive = activation ([17]; at 42.5 µM (top of the series)) -39.2% | activity change, positive = activation ([17]; at 92.4 µM (top of the series)) -43.1% | Potency [5] | Potency [6] | Potency [7] | Potency [8] | Potency [10] | Potency [12] | Potency [13] | Potency [14] | Potency [15]
active: Potency [16] 17.2 µM and 11.9 µM | Potency [18] 24.5 µM | Potency [11] 24.5 µM

CC(=O)O[C@]1(C(C)=O)CC[C@H]2[C@@H]3C=C(Cl)C4=CC(=O)CC[C@]4(C)[C@H]3CC[C@@]21C
inactive: Potency [1] | Potency [2] | Potency [5] | Potency [6] | Potency [7] | Potency [8] | Potency [10] | Potency [12] | Potency [13] | Potency [14] | Potency [19] | Potency [15]
101 µM (active) and inactive: Potency [4]
active: Potency [18] 19.5 µM | Potency [9] 21.8 µM | Potency [11] 21.8 µM and 10.7 µM

C[C@]12CC[C@@H]3c4ccc(O)cc4CC[C@H]3[C@@H]1CC[C@H]2O
active: Potency [16] 15.6 µM and 27.3 µM | Potency [18] 5.59 µM and 13.8 µM | Potency [11] 5.59 µM and 15.5 µM | Potency [15] 9.94 µM and 34.7 µM
inactive: Potency [1] | Potency [2] | Potency [4] | activity change, positive = activation ([17]; at 92.4 µM (top of the series)) -38.5% and -39.7% | Potency [5] | Potency [6] | Potency [7] | Potency [8] | Potency [10] | Potency [12] | Potency [13] | Potency [14] | Potency [19] | Potency [20]

FC(F)(F)C(Cl)Br (centres undefined)
inactive: Potency [1] | Potency [2] | Potency [4] | Potency [16] | activity change, positive = activation ([17]; at 42.5 µM (top of the series)) 6.22% | activity change, positive = activation ([17]; at 92.4 µM (top of the series)) 3.79% | Potency [5] | Potency [6] | Potency [7] | Potency [8] | Potency [9] | max response [11] -4.81% and 5.64% | Potency [12] | Potency [13] | Potency [14] | Potency [19] | Potency [15] | Potency [20]

C[C@]12CC[C@@H]3c4ccc(O)cc4CC[C@H]3[C@@H]1CC[C@@H]2O
inactive: Potency [1] | Potency [2] | Potency [4] | activity change, positive = activation ([17]; at 92.4 µM (top of the series)) -53.8% and -42.2% | Potency [5] | Potency [6] | Potency [7] | Potency [8] | Potency [10] | Potency [12] | Potency [13] | Potency [14] | Potency [19] | Potency [20]
active: Potency [16] 27.3 µM and 34.4 µM | Potency [18] 17.3 µM and 21.9 µM | Potency [11] 17.3 µM and 21.9 µM | Potency [15] 34.6 µM

CCCCCCOCCOCCO
inactive: Potency [1] | Potency [2] | Potency [4] | Potency [5] | Potency [18] | Potency [6] | Potency [7] | Potency [8] | Potency [9] | Potency [10] | max response [11] 4% and -0.302% | Potency [12] | Potency [13] | Potency [14] | Potency [19] | Potency [15] | Potency [20]

O=C1OC2(c3ccccc31)c1cc(I)c(O)c(I)c1Oc1c2cc(I)c(O)c1I
inactive: Potency [1] | Potency [16] | activity change, positive = activation ([17]; at 42.5 µM (top of the series)) -27.3% and -18.3% and -7.34% | activity change, positive = activation ([17]; at 92.4 µM (top of the series)) -20.6% | max response [11] -20.2%
49.1 µM (active) and inactive: Potency [18] | Potency [9]
active: Potency [2] 51.1 µM | Potency [4] 11.3 µM and 28.7 µM and 8.65 µM | Potency [5] 39 µM and 27.9 µM | Potency [6] 15.5 µM [middle of 4 runs] | Potency [7] 24.6 µM and 12.4 µM and 29.8 µM | Potency [8] 11.8 µM [middle of 4 runs] | Potency [10] 39 µM | Potency [11] 49.1 µM | Potency [12] 12 µM [middle of 4 runs] | Potency [13] 11.8 µM [middle of 4 runs] | Potency [14] 39 µM and 24.8 µM and 29.8 µM | Potency [15] 13.3 µM [middle of 4 runs] | Potency [20] 5.56 µM [middle of 4 runs]
